Measurements published in PMC7862700, “An all-to-all approach to the identification of sequence-specific readers for epigenetic DNA modifications on cytosine”.

What was measured:
Assay in all cases: DAPPL (digital affinity profiling via proximity ligation, sequencing); 10 mM Tris-HCl pH 7.5, 50 mM NaCl, 1 mM DTT, 4% glycerol, room temperature, 30 min; GST-TFs on glutathione beads, 16-mer random dsDNA library, 0.1% formaldehyde crosslink after washing; high values mean tight binding
FEV = biological target: T1, FEV (Homo sapiens, UniProt Q99581 1-238); conditions: protein: recombinant; tags: N-terminal GST; dsDNA, one strand shown
T1 sequence: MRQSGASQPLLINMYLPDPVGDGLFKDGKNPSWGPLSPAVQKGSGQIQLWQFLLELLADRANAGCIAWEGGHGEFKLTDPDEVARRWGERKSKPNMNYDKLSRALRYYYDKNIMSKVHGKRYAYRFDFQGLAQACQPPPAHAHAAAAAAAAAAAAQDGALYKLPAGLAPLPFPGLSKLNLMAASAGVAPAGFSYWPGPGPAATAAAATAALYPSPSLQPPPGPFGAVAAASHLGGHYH
Procedure, shortened: (§1)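 Human transcription factors carrying a GST fusion were produced in yeast, bound to glutathione beads, tagged with DNA barcodes and pooled together with a tag-only sample. Each pool was held with 200 nmole of a random double-stranded 16-mer DNA library in Tris/NaCl/DTT/glycerol buffer for 30 min at room temperature, then washed, crosslinked in 0.1% formaldehyde, proximity-ligated with BsaI/T4 ligase (1 h, 37 °C), PCR-amplified and sequenced on an Illumina NextSeq500. Binding signal is the read frequency of each hexamer for a given factor divided by its frequency in the tag-only sample.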

ETV5 = ETV5 (Homo sapiens, UniProt P41161 1-510); conditions: protein: recombinant; tags: N-terminal GST; dsDNA, one strand shown
Sequence of ETV5 (P41161 whole entry): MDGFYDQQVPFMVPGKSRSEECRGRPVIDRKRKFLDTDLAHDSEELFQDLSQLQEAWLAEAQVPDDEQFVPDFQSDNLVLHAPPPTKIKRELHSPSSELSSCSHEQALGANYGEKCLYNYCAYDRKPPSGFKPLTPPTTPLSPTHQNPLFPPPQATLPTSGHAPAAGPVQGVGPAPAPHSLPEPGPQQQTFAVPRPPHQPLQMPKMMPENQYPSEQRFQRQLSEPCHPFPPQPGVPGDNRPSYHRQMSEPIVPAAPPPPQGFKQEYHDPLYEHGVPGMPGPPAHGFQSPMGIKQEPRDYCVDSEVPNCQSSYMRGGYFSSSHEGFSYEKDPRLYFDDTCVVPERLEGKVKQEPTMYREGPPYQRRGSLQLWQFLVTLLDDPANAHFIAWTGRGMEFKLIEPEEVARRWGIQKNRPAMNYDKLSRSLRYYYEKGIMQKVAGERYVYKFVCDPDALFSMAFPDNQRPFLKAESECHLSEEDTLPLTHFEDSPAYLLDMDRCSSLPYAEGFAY
Procedure, shortened: as §1

HSF1 = HSF1 (Homo sapiens, UniProt Q00613 1-529); conditions: protein: recombinant; tags: N-terminal GST; chain copies: 3; dsDNA, one strand shown
Sequence of HSF1 (Q00613 whole entry): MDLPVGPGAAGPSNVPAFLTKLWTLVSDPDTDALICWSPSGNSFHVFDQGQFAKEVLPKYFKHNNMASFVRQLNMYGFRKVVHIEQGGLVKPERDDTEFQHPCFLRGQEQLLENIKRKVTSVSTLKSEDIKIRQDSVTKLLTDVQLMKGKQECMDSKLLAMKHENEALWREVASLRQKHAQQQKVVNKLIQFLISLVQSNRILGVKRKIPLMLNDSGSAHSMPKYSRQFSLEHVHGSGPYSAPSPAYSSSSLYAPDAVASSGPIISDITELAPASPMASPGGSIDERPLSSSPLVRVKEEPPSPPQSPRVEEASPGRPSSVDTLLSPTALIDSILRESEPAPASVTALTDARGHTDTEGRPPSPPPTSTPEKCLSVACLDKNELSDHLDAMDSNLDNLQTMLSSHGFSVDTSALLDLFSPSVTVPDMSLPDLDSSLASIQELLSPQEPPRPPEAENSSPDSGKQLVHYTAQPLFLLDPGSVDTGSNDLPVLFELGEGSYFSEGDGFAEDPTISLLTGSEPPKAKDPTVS
Procedure, shortened: as §1

SPIC = biological target: T2, SPIC (Homo sapiens, UniProt Q8N5J4 1-248); conditions: protein: recombinant; tags: N-terminal GST; dsDNA, one strand shown
T2 sequence: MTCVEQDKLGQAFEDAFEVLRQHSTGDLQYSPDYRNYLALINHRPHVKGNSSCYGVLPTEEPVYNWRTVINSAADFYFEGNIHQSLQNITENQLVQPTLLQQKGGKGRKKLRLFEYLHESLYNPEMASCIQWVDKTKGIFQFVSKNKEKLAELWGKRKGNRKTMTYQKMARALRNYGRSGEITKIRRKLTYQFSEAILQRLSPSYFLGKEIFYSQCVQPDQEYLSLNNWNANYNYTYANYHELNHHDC
Procedure, shortened: as §1

ELF4 = ELF4 (Homo sapiens, UniProt Q99607 1-663); conditions: protein: recombinant; tags: N-terminal GST; dsDNA, one strand shown
Sequence of ELF4 (Q99607 whole entry): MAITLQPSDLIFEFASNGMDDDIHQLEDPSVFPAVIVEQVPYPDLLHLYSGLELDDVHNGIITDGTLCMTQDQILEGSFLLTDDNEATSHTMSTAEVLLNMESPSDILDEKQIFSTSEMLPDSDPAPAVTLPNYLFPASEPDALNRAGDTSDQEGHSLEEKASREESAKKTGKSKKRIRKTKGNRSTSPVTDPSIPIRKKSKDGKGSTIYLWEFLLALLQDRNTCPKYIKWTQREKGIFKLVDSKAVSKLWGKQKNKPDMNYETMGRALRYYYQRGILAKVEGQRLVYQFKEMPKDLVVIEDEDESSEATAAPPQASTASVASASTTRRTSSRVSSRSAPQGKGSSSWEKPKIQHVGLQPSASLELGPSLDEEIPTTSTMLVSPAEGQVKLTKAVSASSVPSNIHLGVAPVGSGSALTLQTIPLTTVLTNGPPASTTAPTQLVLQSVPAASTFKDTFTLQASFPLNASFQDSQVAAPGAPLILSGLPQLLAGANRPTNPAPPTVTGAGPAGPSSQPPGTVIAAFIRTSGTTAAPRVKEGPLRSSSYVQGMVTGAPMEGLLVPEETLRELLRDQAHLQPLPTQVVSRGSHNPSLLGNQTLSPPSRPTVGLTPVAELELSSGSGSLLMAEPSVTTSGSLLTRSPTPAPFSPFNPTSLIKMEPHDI
Procedure, shortened: as §1

ELK4 = biological target: T3, ELK4 (Homo sapiens, UniProt P28324-2 1-405); conditions: protein: recombinant; tags: N-terminal GST; dsDNA, one strand shown
T3 sequence: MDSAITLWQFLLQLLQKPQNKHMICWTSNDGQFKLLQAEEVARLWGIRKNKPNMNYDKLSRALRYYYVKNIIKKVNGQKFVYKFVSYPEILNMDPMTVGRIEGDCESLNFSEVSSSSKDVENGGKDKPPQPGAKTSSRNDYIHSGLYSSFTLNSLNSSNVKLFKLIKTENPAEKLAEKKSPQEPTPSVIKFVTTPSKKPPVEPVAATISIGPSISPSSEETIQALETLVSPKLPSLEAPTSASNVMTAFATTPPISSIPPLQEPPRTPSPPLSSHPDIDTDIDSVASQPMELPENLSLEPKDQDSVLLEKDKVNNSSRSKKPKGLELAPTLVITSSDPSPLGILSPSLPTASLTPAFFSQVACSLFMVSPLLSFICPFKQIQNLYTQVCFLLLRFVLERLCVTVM
Procedure, shortened: as §1

ETV2 = biological target: T4, ETV2 (Homo sapiens, UniProt O00321 1-342); conditions: protein: recombinant; tags: N-terminal GST; dsDNA, one strand shown
T4 sequence: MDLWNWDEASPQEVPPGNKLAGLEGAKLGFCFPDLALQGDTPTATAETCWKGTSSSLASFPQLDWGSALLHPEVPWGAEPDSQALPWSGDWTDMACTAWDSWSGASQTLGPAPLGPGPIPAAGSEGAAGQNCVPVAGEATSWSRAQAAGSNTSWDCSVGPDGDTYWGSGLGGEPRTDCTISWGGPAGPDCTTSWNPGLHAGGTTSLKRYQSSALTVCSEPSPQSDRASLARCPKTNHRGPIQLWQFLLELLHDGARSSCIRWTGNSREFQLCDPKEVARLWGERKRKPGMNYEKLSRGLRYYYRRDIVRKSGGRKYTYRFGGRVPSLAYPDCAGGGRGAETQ
Procedure, shortened: as §1

ELF3 = biological target: T5, ELF3 (Homo sapiens, UniProt P78545 1-371); conditions: protein: recombinant; tags: N-terminal GST; dsDNA, one strand shown
T5 sequence: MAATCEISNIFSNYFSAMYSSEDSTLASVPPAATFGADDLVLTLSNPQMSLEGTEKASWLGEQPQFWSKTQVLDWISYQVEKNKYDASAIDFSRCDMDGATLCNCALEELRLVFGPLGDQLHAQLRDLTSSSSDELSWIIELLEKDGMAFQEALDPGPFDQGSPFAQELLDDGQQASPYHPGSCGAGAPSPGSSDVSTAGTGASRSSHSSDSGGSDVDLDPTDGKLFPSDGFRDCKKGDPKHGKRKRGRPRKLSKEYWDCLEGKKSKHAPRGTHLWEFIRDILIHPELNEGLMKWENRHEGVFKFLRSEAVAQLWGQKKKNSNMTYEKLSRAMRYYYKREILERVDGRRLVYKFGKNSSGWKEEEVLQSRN
Procedure, shortened: as §1

CRX = CRX (Homo sapiens, UniProt O43186 1-299); conditions: protein: recombinant; tags: N-terminal GST; dsDNA, one strand shown
Sequence of CRX (O43186 whole entry): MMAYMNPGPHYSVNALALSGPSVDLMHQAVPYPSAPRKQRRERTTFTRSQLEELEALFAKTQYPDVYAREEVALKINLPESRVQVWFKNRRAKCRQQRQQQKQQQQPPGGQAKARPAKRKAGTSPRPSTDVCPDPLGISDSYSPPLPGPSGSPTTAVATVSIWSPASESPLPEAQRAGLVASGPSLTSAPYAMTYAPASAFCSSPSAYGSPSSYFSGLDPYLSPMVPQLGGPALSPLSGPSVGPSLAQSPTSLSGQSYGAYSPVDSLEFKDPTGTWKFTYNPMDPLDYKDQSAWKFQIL
Procedure, shortened: as §1

ETV1 = ETV1 (Homo sapiens, UniProt P50549 1-477); conditions: protein: recombinant; tags: N-terminal GST; dsDNA, one strand shown
Sequence of ETV1 (P50549 whole entry): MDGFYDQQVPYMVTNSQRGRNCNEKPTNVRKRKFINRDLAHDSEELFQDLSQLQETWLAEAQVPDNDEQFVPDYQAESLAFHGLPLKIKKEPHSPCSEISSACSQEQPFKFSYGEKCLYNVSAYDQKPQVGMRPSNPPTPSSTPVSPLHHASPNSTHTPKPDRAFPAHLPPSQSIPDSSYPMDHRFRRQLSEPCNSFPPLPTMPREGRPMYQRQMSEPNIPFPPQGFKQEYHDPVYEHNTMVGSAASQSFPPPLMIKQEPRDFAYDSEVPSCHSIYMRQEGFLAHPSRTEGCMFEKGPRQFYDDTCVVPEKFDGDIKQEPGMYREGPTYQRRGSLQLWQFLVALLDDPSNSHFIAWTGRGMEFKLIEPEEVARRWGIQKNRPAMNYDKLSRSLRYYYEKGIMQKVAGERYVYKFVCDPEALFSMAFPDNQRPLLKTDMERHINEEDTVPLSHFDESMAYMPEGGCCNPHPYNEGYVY
Procedure, shortened: as §1

ERF = biological target: T6, ERF (Homo sapiens, UniProt P50548 1-548); conditions: protein: recombinant; tags: N-terminal GST; dsDNA, one strand shown
T6 sequence: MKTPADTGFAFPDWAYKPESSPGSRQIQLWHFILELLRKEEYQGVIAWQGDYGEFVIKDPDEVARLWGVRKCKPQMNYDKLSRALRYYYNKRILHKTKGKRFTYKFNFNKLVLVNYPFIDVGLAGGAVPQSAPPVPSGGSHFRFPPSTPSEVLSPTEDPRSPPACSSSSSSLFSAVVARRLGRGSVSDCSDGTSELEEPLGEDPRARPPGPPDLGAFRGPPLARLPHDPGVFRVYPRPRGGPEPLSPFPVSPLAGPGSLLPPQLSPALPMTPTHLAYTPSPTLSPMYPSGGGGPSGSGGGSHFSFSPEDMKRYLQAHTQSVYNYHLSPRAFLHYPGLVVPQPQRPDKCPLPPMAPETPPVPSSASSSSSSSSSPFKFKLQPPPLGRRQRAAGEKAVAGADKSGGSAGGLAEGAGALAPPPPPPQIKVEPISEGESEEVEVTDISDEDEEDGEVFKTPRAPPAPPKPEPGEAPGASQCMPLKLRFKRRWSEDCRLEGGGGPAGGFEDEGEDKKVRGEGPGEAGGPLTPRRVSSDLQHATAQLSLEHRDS
Procedure, shortened: as §1

ETV3L = biological target: T7, ETV3L (Homo sapiens, UniProt Q6ZN32 1-361); conditions: protein: recombinant; tags: N-terminal GST; dsDNA, one strand shown
T7 sequence: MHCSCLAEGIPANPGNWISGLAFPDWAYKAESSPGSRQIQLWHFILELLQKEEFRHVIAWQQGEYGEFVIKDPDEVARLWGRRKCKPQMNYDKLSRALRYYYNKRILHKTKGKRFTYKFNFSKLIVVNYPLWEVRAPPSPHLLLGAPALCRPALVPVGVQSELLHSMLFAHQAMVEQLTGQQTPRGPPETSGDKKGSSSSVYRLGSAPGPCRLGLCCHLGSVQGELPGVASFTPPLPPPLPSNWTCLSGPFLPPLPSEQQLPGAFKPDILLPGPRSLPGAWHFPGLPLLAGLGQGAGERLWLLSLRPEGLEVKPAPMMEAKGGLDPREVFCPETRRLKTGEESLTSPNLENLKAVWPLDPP
Procedure, shortened: as §1

ETS2 = biological target: T8, ETS2 (Homo sapiens, UniProt P15036 1-469); conditions: protein: recombinant; tags: N-terminal GST; dsDNA, one strand shown
T8 sequence: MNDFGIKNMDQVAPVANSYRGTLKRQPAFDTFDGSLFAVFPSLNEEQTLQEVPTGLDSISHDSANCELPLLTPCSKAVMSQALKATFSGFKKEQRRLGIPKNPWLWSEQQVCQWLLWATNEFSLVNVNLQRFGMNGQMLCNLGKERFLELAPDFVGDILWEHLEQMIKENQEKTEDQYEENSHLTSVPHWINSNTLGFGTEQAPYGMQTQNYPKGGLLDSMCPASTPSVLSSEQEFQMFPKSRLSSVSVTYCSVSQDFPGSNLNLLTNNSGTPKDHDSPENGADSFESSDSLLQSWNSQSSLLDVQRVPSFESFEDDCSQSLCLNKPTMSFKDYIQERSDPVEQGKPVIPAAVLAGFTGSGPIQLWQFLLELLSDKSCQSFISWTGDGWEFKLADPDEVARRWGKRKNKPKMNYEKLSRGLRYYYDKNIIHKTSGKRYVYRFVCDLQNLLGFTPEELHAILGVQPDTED
Procedure, shortened: as §1

SPDEF = biological target: T9, SPDEF (Homo sapiens, UniProt O95238 1-335); conditions: protein: recombinant; tags: N-terminal GST; dsDNA, one strand shown
T9 sequence: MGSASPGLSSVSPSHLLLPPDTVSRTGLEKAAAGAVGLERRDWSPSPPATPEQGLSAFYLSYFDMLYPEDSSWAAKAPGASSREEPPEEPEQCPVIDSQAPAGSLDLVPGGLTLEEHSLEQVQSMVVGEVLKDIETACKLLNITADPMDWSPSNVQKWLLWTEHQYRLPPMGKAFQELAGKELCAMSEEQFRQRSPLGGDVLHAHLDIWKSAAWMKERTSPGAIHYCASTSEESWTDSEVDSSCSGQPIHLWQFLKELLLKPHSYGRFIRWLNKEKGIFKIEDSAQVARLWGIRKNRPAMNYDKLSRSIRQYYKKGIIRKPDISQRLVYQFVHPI
Procedure, shortened: as §1

ETV7 = biological target: T10, ETV7 (Homo sapiens, UniProt Q9Y603 1-341); conditions: protein: recombinant; tags: N-terminal GST; dsDNA, one strand shown
T10 sequence: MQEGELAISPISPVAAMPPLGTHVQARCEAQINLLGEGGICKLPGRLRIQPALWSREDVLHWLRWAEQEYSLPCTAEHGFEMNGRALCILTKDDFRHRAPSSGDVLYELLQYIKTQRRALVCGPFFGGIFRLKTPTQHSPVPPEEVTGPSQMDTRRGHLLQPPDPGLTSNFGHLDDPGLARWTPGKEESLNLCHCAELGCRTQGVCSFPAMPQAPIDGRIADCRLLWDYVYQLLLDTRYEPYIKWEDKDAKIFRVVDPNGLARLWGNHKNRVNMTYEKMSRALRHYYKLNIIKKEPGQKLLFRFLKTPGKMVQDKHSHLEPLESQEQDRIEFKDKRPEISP
Procedure, shortened: as §1

ELF5 = biological target: T11, ELF5 (Homo sapiens, UniProt Q9UKW6-2 1-255); conditions: protein: recombinant; tags: N-terminal GST; dsDNA, one strand shown
T11 sequence: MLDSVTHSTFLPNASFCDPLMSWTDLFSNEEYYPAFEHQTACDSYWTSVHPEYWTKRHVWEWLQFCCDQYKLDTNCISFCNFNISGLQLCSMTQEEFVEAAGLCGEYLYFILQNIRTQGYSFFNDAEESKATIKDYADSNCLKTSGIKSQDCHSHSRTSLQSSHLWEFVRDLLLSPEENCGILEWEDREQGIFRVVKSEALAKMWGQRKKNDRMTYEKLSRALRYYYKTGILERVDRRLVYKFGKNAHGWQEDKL
Procedure, shortened: as §1

ETV3 = biological target: T12, ETV3 (Homo sapiens, UniProt P41162-2 1-143); conditions: protein: recombinant; tags: N-terminal GST; dsDNA, one strand shown
T12 sequence: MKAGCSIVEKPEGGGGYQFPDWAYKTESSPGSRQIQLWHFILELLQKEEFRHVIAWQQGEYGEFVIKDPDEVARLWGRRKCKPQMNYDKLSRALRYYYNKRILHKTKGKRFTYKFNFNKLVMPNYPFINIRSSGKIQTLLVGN
Procedure, shortened: as §1

ETV6 = ETV6 (Homo sapiens, UniProt P41212 1-452); conditions: protein: recombinant; tags: N-terminal GST; dsDNA, one strand shown
Sequence of ETV6 (P41212 whole entry): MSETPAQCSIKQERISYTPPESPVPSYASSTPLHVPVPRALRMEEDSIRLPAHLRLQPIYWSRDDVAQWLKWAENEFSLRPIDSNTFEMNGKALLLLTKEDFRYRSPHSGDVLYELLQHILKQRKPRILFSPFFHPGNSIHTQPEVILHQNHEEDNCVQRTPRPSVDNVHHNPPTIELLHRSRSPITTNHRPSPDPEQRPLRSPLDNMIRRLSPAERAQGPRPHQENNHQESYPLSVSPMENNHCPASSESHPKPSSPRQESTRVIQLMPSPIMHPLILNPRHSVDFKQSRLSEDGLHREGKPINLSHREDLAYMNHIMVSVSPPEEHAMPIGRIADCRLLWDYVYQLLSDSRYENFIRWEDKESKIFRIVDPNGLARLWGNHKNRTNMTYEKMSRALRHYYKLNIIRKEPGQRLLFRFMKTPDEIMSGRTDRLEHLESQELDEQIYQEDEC
Procedure, shortened: as §1

ACTACG was tested, and the binding signal (FEV) was 1.34 fold enrichment (6-mer frequency, TF over GST control), the binding signal (ETV5) was 1.27 fold enrichment (6-mer frequency, TF over GST control) and the binding signal (HSF1) was 1.09 fold enrichment (6-mer frequency, TF over GST control). The binding signal (SPIC) was 1.12 fold enrichment (6-mer frequency, TF over GST control), the binding signal (ELF4) was 1.26 fold enrichment (6-mer frequency, TF over GST control) and the binding signal (ELK4) was 1.32 fold enrichment (6-mer frequency, TF over GST control). For the same sequence, the binding signal (ETV2) was 1.33 fold enrichment (6-mer frequency, TF over GST control), the binding signal (ELF3) was 1.28 fold enrichment (6-mer frequency, TF over GST control) and the binding signal (CRX) was 1.08 fold enrichment (6-mer frequency, TF over GST control). For the same sequence, the binding signal (ETV1) was 1.25 fold enrichment (6-mer frequency, TF over GST control), the binding signal (ERF) was 1.34 fold enrichment (6-mer frequency, TF over GST control) and the binding signal (ETV3L) was 1.31 fold enrichment (6-mer frequency, TF over GST control). The binding signal (ETS2) was 1.26 fold enrichment (6-mer frequency, TF over GST control), the binding signal (SPDEF) was 1.27 fold enrichment (6-mer frequency, TF over GST control) and the binding signal (ETV7) was 1.4 fold enrichment (6-mer frequency, TF over GST control). For the same sequence, the binding signal (ELF5) was 1.33 fold enrichment (6-mer frequency, TF over GST control), the binding signal (ETV3) was 1.35 fold enrichment (6-mer frequency, TF over GST control) and the binding signal (ETV6) was 1.32 fold enrichment (6-mer frequency, TF over GST control).
